This note sets out measurements from ChEMBL document CHEMBL1961873, “Compounds: GSK PKIS; Assays: Nanosyn kinase panel” (2012).

The structures appear in SMILES notation. Values joined by “and” are separate entries in the source; they are usually repeats but may differ in a detail not shown here. Equal entries are not always repeated.
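Also: reported figure is an averaged percent inhibition of the kinase.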

The target of this assay is Mitogen-activated protein kinase 1 (Homo sapiens) (UniProt P28482). The conditions noted are these: at 0.1 µM.
Sequence of Mitogen-activated protein kinase 1 (Homo sapiens) (P28482 whole entry): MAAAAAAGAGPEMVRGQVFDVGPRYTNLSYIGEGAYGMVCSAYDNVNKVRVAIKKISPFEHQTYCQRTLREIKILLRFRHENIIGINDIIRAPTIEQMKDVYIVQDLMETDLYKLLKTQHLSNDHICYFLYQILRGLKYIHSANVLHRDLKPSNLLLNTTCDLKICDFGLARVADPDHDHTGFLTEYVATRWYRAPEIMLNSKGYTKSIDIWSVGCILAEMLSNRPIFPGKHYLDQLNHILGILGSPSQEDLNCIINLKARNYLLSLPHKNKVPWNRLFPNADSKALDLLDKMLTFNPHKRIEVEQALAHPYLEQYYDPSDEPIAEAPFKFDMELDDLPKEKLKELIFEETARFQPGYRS
Take `CNC(=O)c1ncccc1Nc1nc(Nc2cc3c(cc2OC)CCCN3C(=O)CN(C)C)nc2[nH]ccc12`: the inhibition (usually the drop in the measured response relative to a control, in per cent) was 3.01%.

As to `Cc1ccc(-c2cc3c(NC(=O)C4CC4)ncnc3o2)cc1`, the inhibition worked out at 2.94%.

In the case of `CNC(=O)c1sc(-n2cnc3cc(OC)c(OC)cc32)cc1OCc1ccccc1C(F)(F)F`, the inhibition turned out to be 5.45%. `O=C(O[C@H]1CN[C@H](C#Cc2cc3ncnc(Nc4ccc5c(ccn5Cc5cc(F)ccc5F)c4)c3s2)C1)N1CCOCC1`: the inhibition amounted to 3.73%. As for `CN1CCN(Cc2ccc(-c3cc4ncnc(Nc5ccc(OCc6cccc(F)c6)c(Cl)c5)c4s3)o2)CC1`, the inhibition was 9.37% and 6.21%. Next, `CCn1c(-c2nonc2N)nc2cncc(C(=O)NCCNC)c21`: 6.91%.

As for `CCS(=O)(=O)c1ccc(OC)c(Nc2ncc(-c3cccc(F)c3)o2)c1`, the inhibition amounted to 6.33%. In the case of `COC(=O)Nc1nc2cc(Oc3ccc(NC(=O)Nc4ccccc4)cc3)ccc2[nH]1`, the inhibition turned out to be 4.54%. With `COc1c(C(N)=O)cc(-c2ccc(Cl)cc2)cc1-c1ccc(S(N)(=O)=O)cc1`, the inhibition was determined as 5.87%. For the compound `CC1(C)CC(n2cnc(-c3ccc(F)cc3)c2-c2ccnc(N)n2)CC(C)(C)N1`, the inhibition is -0.07%. Regarding `CCCNc1cccc(-n2ncc3c(N/N=C/c4ccncc4)ncnc32)c1`, the inhibition came out at 1.61%.

Consider `CN(c1ccc(NC(=O)NCCN2CCOCC2)cc1)c1ccnc(Nc2ccc(CS(C)(=O)=O)cc2)n1`, for which the inhibition stood at 5.07%. As for `CCOc1ccc2c(-c3ccnc(Nc4cc(OC)cc(C(F)(F)F)c4)n3)cnn2n1`, the inhibition worked out at 0.19%.

In the case of `COc1cccc(-n2ncc3c(N/N=C/c4ccc(C(=O)NCCN(C)C)cc4)ncnc32)c1`, the inhibition is 1.34%. On to `COc1ccc(-c2nn3ncccc3c2-c2ccnc(Nc3ccc(F)c(F)c3)n2)cc1`, for which the inhibition was 4.91%.
